In PubChem BioAssay AID1159580 (chemical genetic matrix, 2015):
Screen size: about 5,500 compounds; about 2,000 (36%) were called active. Roughly 18% stayed inconclusive and do not appear here. Cut-off read from the data, not from the text of the source: active = normalized growth mostly below about 0.91 (no sharp cut-off); inconclusive = no clear call, values can overlap the other calls; inactive = mostly above about 0.92. The list shows a part of the results.

Test: chemical genetic growth profiling, strain panel (AID 1159580);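 note: tested at 20 µM; growth read once vehicle control cultures reached saturation at 30 °C; 1 = growth at the plate median or of vehicle wells; lower values mean less growth of the strain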
Settings: S. cerevisiae deletion strains, growth OD

Measured: normalized growth

CC(=O)Nc1ccc(/C=C/[N+](=O)[O-])cc1
active: locus YFR019W, strain FAB1, active compounds read low 0.629 | locus YHR030C, strain SLT2, active compounds read low 0.697 | locus YLR113W, strain HOG1, active compounds read low 0.628 | locus YPL256C, strain CLN2, active compounds read low 0.642
inactive: locus YAR019C, strain CDC15, active compounds read low 0.977 | locus YBL105C, strain PKC1, active compounds read low 0.972 | locus YBR135W, strain CKS1, active compounds read low 0.976 | locus YBR136W, strain MEC1, active compounds read low 0.964 | locus YBR160W, strain CDC28, active compounds read low 0.98 | locus YDL017W, strain CDC7, active compounds read low 0.98 | locus YDL028C, strain MPS1, active compounds read low 0.973 | locus YDL101C, strain DUN1, active compounds read low 0.994 | locus YDL108W, strain KIN28, active compounds read low 0.972 | locus YDL132W, strain cdc53, active compounds read low 0.975 | locus YDL214C, strain PRR2, active compounds read low 0.857 | locus YDR052C, strain DBF4, active compounds read low 0.98 | locus YDR054C, strain cdc34, active compounds read low 0.974 | locus YDR226W, strain ADK1, active compounds read low 0.975 | locus YDR477W, strain SNF1, active compounds read low 0.809 | locus YER123W, strain YCK3, active compounds read low 0.679 | locus YER133W, strain GLC7, active compounds read low 0.806 | locus YFL009W, strain cdc4, active compounds read low 0.974 | locus YFL029C, strain CAK1, active compounds read low 0.962 | locus YFR003C, strain YPI1, active compounds read low 0.982 | locus YFR028C, strain CDC14, active compounds read low 0.972 | locus YGR040W, strain KSS1, active compounds read low 0.807 | locus YGR052W, strain FMP48, active compounds read low 0.843 | locus YGR092W, strain DBF2, active compounds read low 0.816 | locus YHR079C, strain IRE1, active compounds read low 0.809 | locus YHR082C, strain KSP1, active compounds read low 0.804 | locus YHR205W, strain SCH9, active compounds read low 0.723 | locus YIL147C, strain SLN1, active compounds read low 0.97 | locus YJL095W, strain BCK1, active compounds read low 0.78 | locus YJL128C, strain PBS2, active compounds read low 0.969 | locus YJL157C, strain FAR1, active compounds read low 0.844 | locus YJR016C, strain ILV3, active compounds read low 0.981 | locus YJR066W, strain TOR1 (second series), active compounds read low 0.732 | locus YJR066W, strain TOR1, active compounds read low 0.684 | locus YKL048C, strain ELM1, active compounds read low 0.864 | locus YKL067W, strain YNK1, active compounds read low 0.852 | locus YKL101W, strain HSL1, active compounds read low 0.795 | locus YKL193C, strain SDS22, active compounds read low 0.977 | locus YKL203C, strain TOR2, active compounds read low 0.852 | locus YLR133W, strain CKI1, active compounds read low 0.861 | locus YLR403W, strain SFP1, active compounds read low 0.818 | locus YML070W, strain DAK1, active compounds read low 0.804 | locus YMR001C, strain CDC5, active compounds read low 0.971 | locus YMR205C, strain PFK2 (second series), active compounds read low 0.868 | locus YMR277W, strain FCP1, active compounds read low 0.976 | locus YNL006W, strain LST8, active compounds read low 0.996 | locus YNL020C, strain ARK1, active compounds read low 0.88 | locus YNL161W, strain CBK1, active compounds read low 0.973 | locus YNL183C, strain NPR1, active compounds read low 0.782 | locus YNL207W, strain RIO2, active compounds read low 0.978 | locus YNL222W, strain SSU72, active compounds read low 0.975 | locus YNL307C, strain MCK1 (second series), active compounds read low 0.78 | locus YOL078W, strain AVO1, active compounds read low 0.97 | locus YOL136C, strain PFK27, active compounds read low 0.829 | locus YOR061W, strain CKA2, active compounds read low 0.882 | locus YOR119C, strain RIO1, active compounds read low 0.855 | locus YOR231W, strain MKK1, active compounds read low 0.786 | locus YOR329C, strain SCD5, active compounds read low 0.985 | locus YPL031C, strain PHO85, active compounds read low 0.794 | locus YPL153C, strain RAD53, active compounds read low 0.776 | locus YPL204W, strain HRR25, active compounds read low 0.791 | locus YPL209C, strain IPL1, active compounds read low 0.98 | locus YPR025C, strain CCL1, active compounds read low 0.982 | locus YPR106W, strain ISR1, active compounds read low 0.988 | locus YPR111W, strain DBF20, active compounds read low 0.984 | strain NNK1, active compounds read low 0.999 | strain TSCII, active compounds read low 0.969
